Experimental data as given in the supplement of paper PMC6522484.
± gives the standard deviation of the averaged measurements.

Experiments:
[1] = tested on: DLD1; test: cell viability (CellTiter-Glo) relative to plate median (fraction of plate median); higher = more viable cells; conditions: 5 µM; treatment time 24 h; reporter: 7TFP
Procedure, shortened: (§1)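 Colorectal cancer cell lines stably transduced with lentiviral TCF/Wnt firefly luciferase reporters (7TFP or TCF4/Wnt) were seeded in 384-well plates. 24 h later they received library compounds at a final 5 µM for 24 h. Parallel plates were read for firefly luciferase or CellTiterGlo luminescence on a Tecan F500 reader. Each well's signal was normalised to the plate median (webcellHTS2, additive, no log transformation), and the mean of two independent replicates is reported.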

[2] = tested on: HCT116; test: as above; conditions: 5 µM; treatment time 24 h; reporter: TCF4/Wnt
Procedure, shortened: as §1

[3] = tested on: SW480; test: as above; conditions: 5 µM; treatment time 24 h; reporter: 7TFP
Procedure, shortened: as §1

[4] = tested on: DLD1; test: TCF/Wnt firefly luciferase reporter signal relative to plate median (fraction of plate median); higher = higher Wnt reporter signal; conditions: 5 µM; treatment time 24 h; reporter: 7TFP
Procedure, shortened: as §1

[5] = tested on: SW480; test: as above; conditions: 5 µM; treatment time 24 h; reporter: 7TFP
Procedure, shortened: as §1

SMILES	cell viability [1]	cell viability [2]	cell viability [3]	TCF/Wnt firefly luciferase reporter signal [4]	TCF/Wnt firefly luciferase reporter signal [5]
Cn1c([N+](=O)[O-])cnc1COC(N)=O	0.999 ± 0.072	1.07 ± 0.071	1.03 ± 0.014	1.05 ± 0.028	0.996 ± 0.12
CN(C)CCCN1c2ccccc2CCc2ccccc21	1.05 ± 0.1	0.989 ± 0.1	1.015 ± 0.0071	0.881 ± 0.012	0.913 ± 0.024
OC[C@H]1O[C@@](CO)(O[C@H]2O[C@H](CO)[C@@H](O)[C@H](O)[C@H]2O)[C@@H](O[C@H]2O[C@H](CO)[C@@H](O)[C@H](O)[C@H]2O)[C@@H]1O	1.01 ± 0.047	1.05 ± 0.014	1 ± 0.025	0.9905 ± 0.0078	0.989 ± 0.073
O=C1NCC2(CCN(CCc3ccccc3)CC2)O1	0.8925 ± 0.0021	1.06 ± 0.078	0.963 ± 0.018	1.05 ± 0.095	1.01 ± 0.062
COc1cc2c(cc1OC)C(=O)OC2	0.982 ± 0.054	1.12	1.025 ± 0.0071	1.22 ± 0.014	1.06 ± 0.014
CCCCC[C@H](CC(=O)NO)C(=O)N[C@H](C(=O)N1CCC[C@H]1CO)C(C)C	0.951 ± 0.0042	0.932 ± 0.057	0.9655 ± 0.00071	1 ± 0.05	1.16 ± 0.035
CNC(=C[N+](=O)[O-])NCCSCc1ccc(CN(C)C)o1	0.892 ± 0.018	0.983 ± 0.024	0.974 ± 0.011	0.998 ± 0.017	0.953 ± 0.016
Cc1c2oc3c(C)ccc(C(=O)N[C@@H]4C(=O)N[C@H](C(C)C)C(=O)N5CCC[C@H]5C(=O)N(C)CC(=O)N(C)[C@@H](C(C)C)C(=O)O[C@@H]4C)c3nc-2c(C(=O)N[C@@H]2C(=O)N[C@H](C(C)C)C(=O)N3CCC[C@H]3C(=O)N(C)CC(=O)N(C)[C@@H](C(C)C)C(=O)O[C@@H]2C)c(N)c1=O	1.06 ± 0.071	0.601 ± 0.18	1.31 ± 0.035	0.612 ± 0.11	0.802 ± 0.039
CC(C)[C@H](NC(=O)[C@@H]1CCCN1)C(=O)N1CCNC(=O)C1=O [Prolyl-valyl-diketopiperazine]	1.04 ± 0.12	1.14 ± 0.092	1.07 ± 0.05	0.919 ± 0.013	0.962 ± 0.021
CC(=O)O[C@@H]1CC2C(C)(C)[C@H](O)C[C@H](O)[C@@]2(C)C2CC[C@]3(C)C(=CC(=O)O[C@@H]3c3ccoc3)[C@]21C (stereo not given in full)	0.961 ± 0.098	0.982 ± 0.097	0.982 ± 0.011	1.07 ± 0.099	0.948 ± 0.088
CCC(=O)OCC(=O)[C@@]1(OC(=O)CC)[C@H](C)CC2C3C([C@@H](O)C[C@@]21C)[C@@]1(C)C=CC(=O)C=C1C[C@H]3Cl (stereo not given in full)	1.01 ± 0.014	1.02 ± 0.014	0.975 ± 0.0057	0.9755 ± 0.0078	0.926 ± 0.049
COc1ccc2c(=O)c(CC(=O)O)coc2c1	0.968 ± 0.059	0.984 ± 0.08	0.968 ± 0.012	1 ± 0.021	0.985 ± 0.092
C[C@H](CCC(=O)O)[C@H]1CC[C@H]2[C@@H]3[C@H](O)C[C@@H]4C[C@H](O)CC[C@]4(C)[C@H]3CC[C@]12C	1 ± 0.021	1.01 ± 0.22	1.025 ± 0.0071	0.949 ± 0.038	1.1 ± 0.028
COC(=O)c1c(OC)cc2c(c1C)Oc1c(Cl)c(OC(C)=O)c(Cl)c(C)c1C(=O)O2	0.935 ± 0.028	1.02 ± 0.088	0.9875 ± 0.0064	1.03 ± 0.042	0.968 ± 0.02
COc1ccc(-c2cc(=O)c3c(O)cc(OC)c(OC)c3o2)c(OC)c1	0.978 ± 0.088	0.988 ± 0.016	1.02 ± 0.064	0.9025 ± 0.005	0.896 ± 0.067
CO[C@H]1C[C@H](O[C@H]2[C@H](C)[C@@H](O[C@@H]3O[C@H](C)C[C@H](N(C)C)[C@H]3O)[C@@H](C)C[C@@]3(CO3)C(=O)[C@H](C)[C@@H](O)[C@@H](C)[C@@H](C)OC(=O)[C@@H]2C)O[C@@H](C)[C@@H]1O	0.97 ± 0.0028	0.91 ± 0.087	0.915 ± 0.05	0.869 ± 0.05	1.05 ± 0.1
Cc1cc(C(C)(C)CC(C)(C)C)ccc1OCCOCC[N+](C)(C)Cc1ccccc1	1.02 ± 0.069	0.977 ± 0.076	1.08 ± 0.014	0.87 ± 0.061	0.909 ± 0.028
CC(C)=CCC/C(C)=C\CO	0.992 ± 0.082	1.02 ± 0.042	1.1 ± 0.05	0.999 ± 0.016	0.964 ± 0.046
CCOC(=O)C(C)(C)Oc1ccc(Cl)cc1	1.01 ± 0.021	0.981 ± 0.0071	0.971 ± 0.055	1.24 ± 0.021	1.04 ± 0.035
COc1cc(OC)c2c(=O)c(-c3ccccc3)c(C)oc2c1OC	1.07 ± 0.15	1.05 ± 0.078	1.01 ± 0.052	1 ± 0.069	0.9545 ± 0.00071
Cc1cc(=O)n(-c2ccccc2)n1C	1.03 ± 0.081	0.94 ± 0.026	1.01 ± 0.034	1.11 ± 0.2	1.075 ± 0.0071
O=C(NC(Cc1cc(=O)[nH]c2ccccc12)C(=O)O)c1ccc(Cl)cc1 (stereo not given)	0.93 ± 0.0071	0.975 ± 0.026	0.931 ± 0.024	0.909 ± 0.064	0.818 ± 0.069
O=c1[nH]c(=O)n([C@H]2C[C@H](O)[C@@H](CO)O2)cc1C(F)(F)F	1.07 ± 0.042	1.03 ± 0.05	1.03 ± 0.014	0.818 ± 0.16	0.886 ± 0.013
COc1cc2oc3cc(OC)c(OC)c(CC=C(C)C)c3c(=O)c2c(O)c1CC=C(C)C	1.08 ± 0.16	1 ± 0.078	1.02 ± 0.054	1.1 ± 0.19	0.968 ± 0.046
C[C@]12CCC3c4ccc(OC(=O)c5ccccc5)cc4CCC3C1CCC2=O (stereo not given in full)	1.05 ± 0.05	1.01 ± 0.021	0.991 ± 0.011	0.978 ± 0.045	0.989 ± 0.058
Nc1ccc(S(=O)(=O)Nc2cnc3ccccc3n2)cc1	0.996 ± 0.02	1.07 ± 0.028	1 ± 0.08	1.11 ± 0.085	1.045 ± 0.0071
O=C(O)c1cccc(O)c1O	1.01 ± 0.047	1.14 ± 0.035	1.02 ± 0.068	0.954 ± 0.034	0.947 ± 0.0085
O=C(CCBr)N1CCN(C(=O)CCBr)CC1	1.07 ± 0.042	1.035 ± 0.0071	1.025 ± 0.0071	1.03 ± 0.12	1.01 ± 0.019
O=C(C=Cc1ccc(O)cc1)c1ccccc1O	0.926 ± 0.089	0.881 ± 0.03	1.02 ± 0.028	1.06 ± 0.035	1.07 ± 0.092
CCOC(N)=O	1.01 ± 0.021	1.04 ± 0.16	0.949 ± 0.018	1.035 ± 0.0071	0.982 ± 0.054
